According to the supplement of paper PMC10849652:
Of roughly 7,900 targets only a part is listed; those with a hit were picked by preference. About 0.6% of all pairs of compound and target were hits.

Columns and labels:
Assay in all cases: log2 fold change, soluble protein after heating vs DMSO (PISA); higher = thermal stabilisation; K562 cells, 10 uM, 30 min; active = over 0.2 and 3.5 SD of the protein, either way, in both replicates (recomputed)
[1] = compound: C1=CC=C(C=C1)[C@H](COC2=CC3=C(C=C2)NC(=O)N3)NC(=O)C4=CC=CN(C4=O)CC5=CC(=C(C=C5)F)F
How it was run: (§1)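 K562 cells at 2×10^6 cells/mL were given 10 μM compound for 30 min. Aliquots then went through 3 min of heating across 48°C-58°C, were pooled, and were extracted in PBS with 0.5% NP-40 at 4°C, and the supernatant after 21,000xg for 90 min was quantified by TMTpro 16plex LC-MS/MS with channel sums equalised. Thermal stability relative to control samples, from duplicates, is given as log2 fold change.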

[2] = compound: CC1=C(SC2=C1C(=N[C@H](C3=NN=C(N32)C)CC(=O)N)C4=CC=C(C=C4)Cl)C
How it was run: as §1

[3] = compound: CC1=C2C(=CC=C1)N=C(N(C2=O)C3=CC=CC=C3C)CN4C=NC5=C(N=CN=C54)N
How it was run: as §1

[4] = compound: Cc1sc2c(c1C)C(c1ccc(Cl)cc1)=N[C@@H](CC(=O)OC(C)(C)C)c1nnc(C)n1-2
How it was run: as §1

[5] = compound: c1ccc([C@@H]2C[C@H]2NC2CCNCC2)cc1
How it was run: as §1

Measured: log2 fold change

TCERG1 (UniProt O14776)
inactive: [1] -0.1 | [2] 0.106 | [3] 0.182 | [4] -0.065 | [5] -0.033

TIAL1 isoform 2 (UniProt Q01085)
Chain of UniProt Q01085 (Q01085 whole entry, looked up): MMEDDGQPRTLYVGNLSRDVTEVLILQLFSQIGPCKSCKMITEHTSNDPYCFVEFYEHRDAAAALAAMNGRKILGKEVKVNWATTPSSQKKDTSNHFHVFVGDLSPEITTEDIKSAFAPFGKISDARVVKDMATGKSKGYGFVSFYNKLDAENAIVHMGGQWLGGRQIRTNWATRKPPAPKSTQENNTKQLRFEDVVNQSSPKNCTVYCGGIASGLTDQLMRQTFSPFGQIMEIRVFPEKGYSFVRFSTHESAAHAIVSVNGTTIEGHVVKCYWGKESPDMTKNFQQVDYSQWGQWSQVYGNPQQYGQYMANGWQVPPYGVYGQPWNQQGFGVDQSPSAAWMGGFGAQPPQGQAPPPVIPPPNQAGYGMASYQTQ
inactive: [1] -0.023 | [2] 0.049 | [3] 0.015 | [4] 0.043 | [5] -0.024

SP3 (UniProt Q02447)
inactive: [1] 0.018 | [2] -0.024 | [3] -0.043 | [4] 0.025 | [5] 0.009

TEX30 (UniProt Q5JUR7)
Chain of UniProt Q5JUR7 (Q5JUR7 whole entry, looked up): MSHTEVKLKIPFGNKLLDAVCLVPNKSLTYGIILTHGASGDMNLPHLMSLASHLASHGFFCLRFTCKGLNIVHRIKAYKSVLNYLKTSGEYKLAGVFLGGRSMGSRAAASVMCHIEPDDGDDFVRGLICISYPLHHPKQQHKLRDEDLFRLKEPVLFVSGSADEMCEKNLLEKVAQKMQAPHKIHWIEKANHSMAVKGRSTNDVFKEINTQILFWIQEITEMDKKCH
inactive: [1] -0.162 | [2] -0.141 | [3] 0.235 | [4] 0.12 | [5] 0.052

SLC35F6 (UniProt Q8N357)
Chain of UniProt Q8N357 (Q8N357 whole entry, looked up): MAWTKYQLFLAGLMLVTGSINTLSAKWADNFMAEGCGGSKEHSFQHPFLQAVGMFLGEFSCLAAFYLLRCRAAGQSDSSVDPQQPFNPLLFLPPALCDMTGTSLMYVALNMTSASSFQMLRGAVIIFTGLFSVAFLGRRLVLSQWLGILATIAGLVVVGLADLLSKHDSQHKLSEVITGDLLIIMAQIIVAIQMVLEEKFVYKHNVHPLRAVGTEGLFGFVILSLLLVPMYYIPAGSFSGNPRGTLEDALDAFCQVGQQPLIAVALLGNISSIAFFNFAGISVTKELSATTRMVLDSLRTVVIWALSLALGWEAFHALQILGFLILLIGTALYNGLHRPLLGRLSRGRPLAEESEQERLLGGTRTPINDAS
inactive: [1] -0.034 | [2] -0.045 | [3] 0.064 | [4] -0.057 | [5] 0.067

SPAG9 (UniProt O60271)
inactive: [1] -0.033 | [2] 0.002 | [3] 0.071 | [4] 0.024 | [5] -0.006

STARD3 (UniProt Q14849)
Chain of UniProt Q14849 (Q14849 whole entry, looked up): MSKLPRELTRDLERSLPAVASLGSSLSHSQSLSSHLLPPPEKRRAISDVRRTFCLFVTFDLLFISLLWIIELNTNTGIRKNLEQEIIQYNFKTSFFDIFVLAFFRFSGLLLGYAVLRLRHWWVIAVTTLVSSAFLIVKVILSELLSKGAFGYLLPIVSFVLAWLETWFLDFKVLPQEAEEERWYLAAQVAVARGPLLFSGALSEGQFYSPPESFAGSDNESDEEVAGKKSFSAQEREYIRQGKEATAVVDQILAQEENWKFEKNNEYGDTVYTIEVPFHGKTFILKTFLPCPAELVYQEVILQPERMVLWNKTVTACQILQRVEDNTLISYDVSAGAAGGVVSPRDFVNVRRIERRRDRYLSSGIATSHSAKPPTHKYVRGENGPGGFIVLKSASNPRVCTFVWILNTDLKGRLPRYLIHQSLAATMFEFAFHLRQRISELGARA
inactive: [1] 0.011 | [2] -0.036 | [3] 0.14 | [4] 0.066 | [5] -0.153

SLC6A6 (UniProt P31641)
inactive: [1] -0.002 | [2] 0.065 | [3] 0.039 | [4] 0.018 | [5] 0.035

SNRNP40 (UniProt Q96DI7)
Chain of UniProt Q96DI7 (Q96DI7 whole entry, looked up): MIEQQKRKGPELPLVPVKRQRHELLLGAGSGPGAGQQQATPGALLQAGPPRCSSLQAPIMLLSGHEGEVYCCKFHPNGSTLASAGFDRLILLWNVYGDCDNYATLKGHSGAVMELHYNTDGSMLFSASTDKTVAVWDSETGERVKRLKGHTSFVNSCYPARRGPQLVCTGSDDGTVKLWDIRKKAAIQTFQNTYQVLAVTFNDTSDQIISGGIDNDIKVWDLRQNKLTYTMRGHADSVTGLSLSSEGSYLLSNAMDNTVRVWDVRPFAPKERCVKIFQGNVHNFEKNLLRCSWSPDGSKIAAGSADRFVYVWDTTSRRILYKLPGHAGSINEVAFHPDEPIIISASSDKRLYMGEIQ
inactive: [1] 0.054 | [2] -0.023 | [3] 0.007 | [4] 0.071 | [5] 0.022

TCOF1 isoform 6 (UniProt Q13428)
inactive: [1] 0.209 | [2] 0.151 | [3] -0.251 | [4] 0.271 | [5] 0.029

SLC39A11 (UniProt Q8N1S5)
inactive: [1] 0.053 | [2] 0.072 | [3] 0.078 | [4] -0.323 | [5] -0.003

SOAT1 (UniProt P35610)
active: [4] 0.802
inactive: [1] -0.023 | [2] 0.037 | [3] 0.071 | [5] 0.001

TANK (UniProt Q92844)
Chain of UniProt Q92844 (Q92844 whole entry, looked up): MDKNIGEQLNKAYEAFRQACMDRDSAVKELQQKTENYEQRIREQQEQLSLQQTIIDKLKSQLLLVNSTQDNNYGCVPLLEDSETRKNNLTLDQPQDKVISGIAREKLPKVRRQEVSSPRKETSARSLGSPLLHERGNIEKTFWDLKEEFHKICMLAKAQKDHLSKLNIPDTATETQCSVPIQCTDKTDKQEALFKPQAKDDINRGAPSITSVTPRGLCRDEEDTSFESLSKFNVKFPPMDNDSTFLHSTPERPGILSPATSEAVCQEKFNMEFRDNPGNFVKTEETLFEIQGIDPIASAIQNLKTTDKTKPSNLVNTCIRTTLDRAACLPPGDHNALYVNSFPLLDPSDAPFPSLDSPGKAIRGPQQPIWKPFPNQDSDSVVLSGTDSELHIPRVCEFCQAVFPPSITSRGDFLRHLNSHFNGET
inactive: [1] -0.001 | [2] -0.093 | [3] -0.019 | [4] 0.02 | [5] 0.026

SRSF9 (UniProt Q13242)
Chain of UniProt Q13242 (Q13242 whole entry, looked up): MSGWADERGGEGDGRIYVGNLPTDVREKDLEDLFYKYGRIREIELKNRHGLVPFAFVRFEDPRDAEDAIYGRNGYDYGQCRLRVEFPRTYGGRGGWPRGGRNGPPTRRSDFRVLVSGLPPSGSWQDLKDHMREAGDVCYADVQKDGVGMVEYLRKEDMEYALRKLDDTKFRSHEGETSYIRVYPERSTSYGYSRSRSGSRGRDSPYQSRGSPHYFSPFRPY
inactive: [1] 0.045 | [2] -0.452 | [3] -0.38 | [5] 0.041

THAP9 (UniProt Q9H5L6)
Chain of UniProt Q9H5L6 (Q9H5L6 whole entry, looked up): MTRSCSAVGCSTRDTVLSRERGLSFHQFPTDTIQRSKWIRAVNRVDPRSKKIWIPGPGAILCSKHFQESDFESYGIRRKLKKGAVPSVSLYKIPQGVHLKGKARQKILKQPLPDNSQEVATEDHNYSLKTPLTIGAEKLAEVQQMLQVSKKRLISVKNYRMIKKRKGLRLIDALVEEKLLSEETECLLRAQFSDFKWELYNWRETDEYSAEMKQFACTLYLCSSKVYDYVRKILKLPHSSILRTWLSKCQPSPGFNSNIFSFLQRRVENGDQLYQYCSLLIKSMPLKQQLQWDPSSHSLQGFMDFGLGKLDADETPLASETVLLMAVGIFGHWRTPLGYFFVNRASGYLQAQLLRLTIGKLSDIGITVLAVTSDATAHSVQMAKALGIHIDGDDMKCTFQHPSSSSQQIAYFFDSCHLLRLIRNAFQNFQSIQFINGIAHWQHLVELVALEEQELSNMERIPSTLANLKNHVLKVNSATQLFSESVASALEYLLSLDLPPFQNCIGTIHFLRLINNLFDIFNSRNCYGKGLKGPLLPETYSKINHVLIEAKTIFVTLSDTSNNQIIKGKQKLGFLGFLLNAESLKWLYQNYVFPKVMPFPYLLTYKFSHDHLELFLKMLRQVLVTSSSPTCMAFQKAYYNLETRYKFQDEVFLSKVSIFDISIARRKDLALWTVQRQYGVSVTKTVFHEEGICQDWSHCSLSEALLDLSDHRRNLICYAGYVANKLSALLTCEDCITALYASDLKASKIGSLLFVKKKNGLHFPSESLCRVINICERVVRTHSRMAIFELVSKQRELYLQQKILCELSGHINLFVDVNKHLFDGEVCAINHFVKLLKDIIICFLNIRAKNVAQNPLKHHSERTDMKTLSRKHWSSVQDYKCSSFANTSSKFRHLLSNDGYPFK
inactive: [1] 0.093 | [2] 0.167 | [5] -0.046

TAOK1 (UniProt Q7L7X3)
inactive: [1] 0.057 | [2] 0.095 | [3] 0.041 | [4] 0.012 | [5] 0.002

SNX2 isoform 2 (UniProt O60749)
Chain of UniProt O60749 (O60749 whole entry, looked up): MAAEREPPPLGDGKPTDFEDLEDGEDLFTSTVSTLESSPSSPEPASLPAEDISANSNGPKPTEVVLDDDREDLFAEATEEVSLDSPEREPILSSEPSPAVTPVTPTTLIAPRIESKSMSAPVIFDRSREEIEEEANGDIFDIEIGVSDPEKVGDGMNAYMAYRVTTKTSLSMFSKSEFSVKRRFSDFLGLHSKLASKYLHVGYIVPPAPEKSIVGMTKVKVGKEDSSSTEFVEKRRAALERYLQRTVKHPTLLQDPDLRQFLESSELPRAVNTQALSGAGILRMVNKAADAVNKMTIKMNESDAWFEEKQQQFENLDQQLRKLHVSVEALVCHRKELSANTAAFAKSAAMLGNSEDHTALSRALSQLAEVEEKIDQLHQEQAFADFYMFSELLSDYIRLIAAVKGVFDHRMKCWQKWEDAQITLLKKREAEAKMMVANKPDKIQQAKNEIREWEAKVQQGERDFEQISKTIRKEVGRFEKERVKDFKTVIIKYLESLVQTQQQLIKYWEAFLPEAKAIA
inactive: [1] 0.092 | [2] 0.217 | [3] 0.094 | [5] 0.066

SLC35B4 (UniProt Q969S0)
inactive: [1] 0.061 | [3] -0.069 | [4] -0.137

SPG21 (UniProt Q9NZD8)
inactive: [1] -0.128 | [2] -0.035 | [3] 0.031 | [4] -0.062 | [5] -0.02

SLC46A1 (UniProt Q96NT5)
inactive: [2] -0.09 | [3] 0.075 | [4] 0.024 | [5] 0.256

TFR2 (UniProt Q9UP52)
Chain of UniProt Q9UP52 (Q9UP52 whole entry, looked up): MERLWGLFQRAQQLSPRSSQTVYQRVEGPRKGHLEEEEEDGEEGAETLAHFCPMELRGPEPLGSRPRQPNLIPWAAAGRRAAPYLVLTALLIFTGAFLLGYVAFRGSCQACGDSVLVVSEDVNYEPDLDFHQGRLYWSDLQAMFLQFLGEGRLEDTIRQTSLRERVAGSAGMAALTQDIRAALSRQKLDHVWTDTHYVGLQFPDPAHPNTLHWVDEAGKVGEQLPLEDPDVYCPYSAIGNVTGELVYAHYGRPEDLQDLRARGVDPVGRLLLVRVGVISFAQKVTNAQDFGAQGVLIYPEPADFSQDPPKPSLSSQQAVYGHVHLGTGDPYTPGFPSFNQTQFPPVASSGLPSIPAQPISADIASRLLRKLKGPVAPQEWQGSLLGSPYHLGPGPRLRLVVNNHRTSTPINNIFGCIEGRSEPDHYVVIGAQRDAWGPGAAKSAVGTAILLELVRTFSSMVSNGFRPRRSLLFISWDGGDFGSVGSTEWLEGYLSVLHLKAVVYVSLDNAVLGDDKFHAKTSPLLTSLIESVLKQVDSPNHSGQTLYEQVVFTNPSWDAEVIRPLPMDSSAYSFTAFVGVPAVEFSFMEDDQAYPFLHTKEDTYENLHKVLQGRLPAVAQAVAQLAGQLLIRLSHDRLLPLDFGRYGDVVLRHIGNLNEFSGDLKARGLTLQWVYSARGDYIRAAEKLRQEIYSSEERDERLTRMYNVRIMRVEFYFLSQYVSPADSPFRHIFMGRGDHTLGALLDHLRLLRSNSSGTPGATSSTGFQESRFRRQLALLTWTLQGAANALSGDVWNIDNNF
inactive: [1] 0.01 | [2] 0.018 | [3] 0.004 | [4] 0.007 | [5] 0.026

SLC7A6OS (UniProt Q96CW6)
Chain of UniProt Q96CW6 (Q96CW6 whole entry, looked up): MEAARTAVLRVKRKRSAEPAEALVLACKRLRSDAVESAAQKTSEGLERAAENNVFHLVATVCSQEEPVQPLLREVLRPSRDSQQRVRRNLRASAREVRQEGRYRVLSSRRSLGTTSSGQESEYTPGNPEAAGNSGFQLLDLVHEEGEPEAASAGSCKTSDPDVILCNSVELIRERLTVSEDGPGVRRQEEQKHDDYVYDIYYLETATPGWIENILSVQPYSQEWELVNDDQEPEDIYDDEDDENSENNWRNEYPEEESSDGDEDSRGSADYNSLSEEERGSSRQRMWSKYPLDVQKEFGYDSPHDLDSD
inactive: [1] -0.026 | [2] -0.043 | [3] 0.03 | [4] 0.012 | [5] 0.032

TANGO6 (UniProt Q9C0B7)
inactive: [1] -0.139 | [2] 0.052 | [4] 0.018 | [5] -0.086

TAOK2 (UniProt Q9UL54)
inactive: [4] 0.026

SUPT5H isoform 2 (UniProt O00267)
inactive: [3] -0.015

TM7SF3 (UniProt Q9NS93)
inactive: [1] -0.058 | [2] 0.104 | [4] -0.037 | [5] 0.196

TBC1D20 isoform 3 (UniProt Q96BZ9)
inactive: [1] 0.017 | [2] 0.069 | [3] -0.021
active: [5] -0.403
